Bioassay records as filed in PubChem.
EWS-Fli inh – EWS/Fli transcriptional activity inhibition; AID 651661; 0.67% of 350,000 active; A673 NR0B1-luciferase reporter, viability-normalised; inhibition, % at 12.6 µM;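 active = mean inhibition of at least 50% after viability correction, with every replicate also passing that limit; inconclusive = mean reaches 50% but only one of two replicates passes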;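 note: firefly luciferase signal divided by Alamar Blue viability fluorescence both relative to DMSO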
Env fusion inh – blocks HIV Env-driven cell-cell fusion | HeLa-JRFL Env/CEM21 cell fusion, luciferase | 1.1% of 360,000 active | inhibition, % at 12.3 µM | AID 651610;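 active = mean replicate inhibition score of at least 50 and every replicate individually at or above 50; inconclusive = only one of the two criteria met; inactive = mean below 50 and not all replicates reaching 50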;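 note: 0% = plate neutral controls and 100% = maraviroc near 300 nM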
F508del corr – correctors of CFTR F508del function in bronchial epithelial cells | CFBE cells, YFP halide quenching; stimulated with forskolin plus potentiator P3; % fluorescence drop versus neutral controls | activity (quench increase), % at 7.58 µM | 0.36% of 350,000 active;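 active = mean added fluorescence quench of at least 8% versus neutral control, with both replicates also reaching 8%; inconclusive = only one of the mean or replicate conditions met; inactive = mean below 8% and not both replicates reaching 8%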;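 note: cells transiently co-express mutant CFTR-F508del with the halide-sensitive YFP; corrector assay measuring rescue of mutant channel to the surface after 24 h compound exposure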
FXN GAA850 act – activators of GAA850 frataxin (FXN) promoter | AID 540364 | HEK293 lucGAA850 FXN promoter luciferase reporter, 24 h; percent of 10 µM SAHA response | activation, % at 6 µM | 0.56% of 360,000 active;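 active = activation above the average of all compounds screened plus 3 SD, cutoff fixed separately per campaign, cut at about 7.5% in these data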;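 note: 0% = DMSO wells and 100% = 10 µM SAHA wells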
PAX8 inh HTS – lowers PAX8-driven luciferase in RMG-I cells | 1.2% of 360,000 active | RMG-I TPO-luciferase reporter, SteadyGlo, 24 h | AID 652154 | inhibition, % at 12.6 µM;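 active = mean replicate inhibition at least 60% with every replicate also reaching 60%; inconclusive = only one of the two criteria is met; inactive = mean below 60% and not all replicates reaching 60%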;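 note: luciferase light reporting Pax8 driven TPO promoter activity; plate controls were median of neutral control wells for no effect and mitoxantrone controls for full effect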
The depositor's hits bear a star; ? = inconclusive; nt = no result given; ! = a repeat was not active; [ ] = another dose, or the depositor's remark. Compounds with a hit are over-represented: about 2.5% of the library has one in this group of screens.

SMILES	EWS-Fli inh	Env fusion inh	F508del corr	FXN GAA850 act	PAX8 inh HTS
Clc1ccccc1/C=C/c1nc(-c2ccccn2)no1	66.6*	19.5	-0.7	-8.6	44.7
CN(Cc1cc(Cl)cc(Cl)c1)CC(C(=O)c1ccccc1)c1ccccc1 (centres undefined)	6.1	1.8	-0.3	-10.0	79.0*
CC[C@H]1CN2CCc3cc(OC)c(OC)cc3C2C[C@@H]1C[C@H]1NCCc2cc(OC)c(OC)cc21 (some centres undefined)	58.8*	nt	-9.5	-14.0	110.8*
CCCN(C)C[C@H]1Oc2cc(C#CCOC)ccc2S(=O)(=O)N([C@@H](C)CO)C[C@H]1C	3.3	-6.5[16.7 µM]	1.6	nt	nt
COc1ccc(NC(=O)Nc2ccc3c(c2)C(=O)N([C@@H](C)CO)C[C@H](C)[C@@H](CN(C)C(=O)Cc2ccccc2)OCCCC[C@H](C)O3)cc1	13.9	37.6[16.7 µM]	1.4	nt	23.3
CC(C)(C)c1cc[n+](C2=C([O-])c3ccccc3C(=O)/C2=N\S(=O)(=O)c2cccs2)cc1	18.4	-30.8	-14.7	-9.0	51.2
CCOC(=O)N1CCN(S(=O)(=O)c2ccc(C(=O)Nc3sc4c(c3C(N)=O)CC(C)(C)NC4(C)C)cc2)CC1	10.5	-7.7	2.2	1.3	-5.2
C=CC[C@@H](CC(=O)N(CCO)Cc1ccccc1)C(=O)N[C@H](COC(=O)[C@@H](CC=C)Cc1ccc(F)cc1)c1ccccc1	3.8	-15.1	2.9	-9.0	37.5
O=C1C2C3C=CC(CC3)C2C(=O)N1c1ccc(Br)cc1 (centres undefined)	-4.7	24.4	-1.3	0.7	-6.9
O=C(c1cnccn1)N1CC(=O)N2[C@H](CO)[C@@H](c3ccc(C4=CCCCC4)cc3)[C@@H]2C1	0.3	nt	0.2	nt	-20.9
CC(=O)c1cccc(NC(=O)c2cnn3ccccc23)c1	-61.8	-195.4	4.5	6.3	-110.7
C[C@@H]1CN([C@H](C)CO)C(=O)c2cc(NC(=O)CCN3CCOCC3)ccc2O[C@@H]1CN(C)Cc1ccc2c(c1)OCO2	-7.1	1.4[16.7 µM]	0.6	nt	-25.5
N=c1c2c(n(Cc3ccc(F)cc3)c3c1CCC3)CCCC2	27.7	-10.5	4.6	-1.2	68.8*
C[C@H]1CCCCO[C@H](CN(C)Cc2ccncc2)[C@@H](C)CN([C@@H](C)CO)C(=O)c2cc(NC(=O)Nc3ccc(C(F)(F)F)cc3)ccc2O1	9.3	12.6[16.7 µM]	1.5	nt	58.0
Cc1noc(C)c1S(=O)(=O)N(C)C[C@@H]1Oc2ccc(NC(=O)Nc3ccc(C(F)(F)F)cc3)cc2CC(=O)N([C@H](C)CO)C[C@H]1C	3.1	8.9[16.7 µM]	2.1	nt	42.1
CC1Cc2ccccc2N1S(=O)(=O)c1cnc(Cl)c(Cl)c1 (centres undefined)	17.2	0.2	-1.0	-3.5	29.8
Cc1ccc(S(=O)(=O)Nc2ccc3c(c2)C(=O)N([C@H](C)CO)C[C@H](C)[C@H](CN(C)S(=O)(=O)c2ccc(C)cc2)OCCCC[C@H](C)O3)cc1	10.9	-37.2[16.7 µM]	0.4	nt	63.1*
O=C(Nc1ccc([N+](=O)[O-])cn1)c1cc(-c2cccc(Br)c2)nc2ccccc12	2.6	nt	0.4	-0.1	115.2*
CCOC(=O)c1cnc(COc2ccc(OC)cc2)[nH]c1=O	24.5	9.1	52.6*	2.1	0.4
N#C/C(=C\C=C\c1ccccc1[N+](=O)[O-])C(=O)NCc1ccccc1	41.6	-253.8	-9.7	2.3	65.2*
CC(C)C1CC(N(C)C)=CC(=S)N1 (centres undefined)	15.6	58.3*	-2.9	nt	78.2*
CC1(Oc2ccc3ccccc3c2)CCN(Cc2cccn2-c2nccs2)C1 (centres undefined)	12.2	70.2*	-1.2	3.1	10.5
C[C@@H]1CN([C@H](C)CO)C(=O)Cc2cc(N(C)C)ccc2O[C@@H]1CN(C)S(=O)(=O)c1ccccc1	nt	-3.8[16.7 µM]	0.8	nt	-8.1
O=C(Nc1ccc(F)cc1)N1C[C@@H]2N[C@H](C1)C2c1ccc(-c2ccccc2F)cc1 (some centres undefined)	-4.4	nt	-6.6	nt	107.7*!
CCC1=Nc2cc(C(=O)NCc3cccnc3)ccc2Sc2ccc(C)cc21	65.5*	-6.0	12.2*	-3.8	27.3
SMILES	EWS-Fli inh	Env fusion inh	F508del corr	FXN GAA850 act	PAX8 inh HTS
N=c1c2c(n(Cc3ccc(Cl)cc3)c3c1CCC3)CCC2	28.9	nt	-2.5	-6.6	nt
CC(NC(=O)CSc1nc2sc3c(c2c(=O)n1-c1ccccc1)CCCC3)c1ccccc1 (centres undefined)	nt	103.1*	nt	6.5	nt
O=C(NCC[C@@H]1CC[C@H](NC(=O)C2CC2)[C@@H](CO)O1)Nc1ccc(Cl)cc1	-27.7	11.3[16.7 µM]	-0.7	nt	nt
COc1cccc(S(=O)(=O)N2C[C@@H]3N[C@H](C2)C3c2ccc(-c3ccccc3C)cc2)c1 (some centres undefined)	-8.4	nt	-1.4	nt	2.0
Cc1ccc(NC(=O)CN(C)C(=O)Cn2ncc(Cl)c(Cl)c2=O)cc1	nt	-53.1	nt	-6.5	92.7*
CCCNC(=O)N1CC2(CCN(C(=O)C3CCOCC3)CC2)c2c([nH]c3cc(OC)ccc23)[C@@H]1CO	4.5	nt	-0.1	nt	-5.0
O=C(C1CCC1)N1CC(=O)N2[C@H](CO)[C@H](c3ccc(C#CCc4ccccc4)cc3)[C@H]2C1	-5.4	nt	3.4	nt	82.6*
Cc1cccc(Nc2nc(N)c([N+](=O)[O-])c(N3CC(C)CC(C)C3)n2)c1 (centres undefined)	27.7	nt	-4.6	4.0	71.4*
COc1ccc(/C=C2\SC(=O)N(CC(=O)Nc3cccc(C)c3)C2=O)cc1O	72.0*	-8.0	-3.6	0.1	-10.7
Cc1ncc(CO)c(/C=N/NC(=S)Nc2ccc(F)cc2)c1O	nt	13.2	nt	-0.5	-7.3
Cc1ccc(S(=O)(=O)Nc2ccc3c(c2)C(=O)N([C@@H](C)CO)C[C@@H](C)[C@@H](CN(C)CC2CCCCC2)OCCCC[C@@H](C)O3)cc1	22.6	22.2[16.7 µM]	-1.2	nt	19.0
CNC[C@H]1Oc2ccc(NS(=O)(=O)c3ccc(F)cc3)cc2CC(=O)N([C@H](C)CO)C[C@@H]1C	7.7	nt	-1.4	nt	-12.0
Cc1ccc(NC(=O)Nc2nnc(CSCCOc3ccc(Cl)cc3)s2)cc1	12.5	6.8	nt	-1.2	18.7
O=C(Nc1ccc(F)cc1)Nc1cc(OCC(F)(F)F)cc(OCC(F)(F)F)c1	nt	70.1*	nt	-10.0	82.8*
CN(C)C(=O)c1cccc(-c2ccccc2[C@@H]2[C@@H](CO)N(C(=O)C3CCCC3)[C@H]2C#N)c1	-9.4	nt	0.5	nt	nt
Cc1ccc(CSc2nccc(-c3c(C)nc4ccccn34)n2)cc1	55.9*	33.1	-0.1	-0.9	3.6
CC(C)(C)NC(=O)C(c1cccs1)N(Cc1ccco1)C(=O)c1csnn1 (centres undefined)	2.7	9.7	-0.5	2.3	-4.9
CCOc1ccc(/C=C2\SC(=S)N(CCCC(=O)NCCCN3CCOCC3)C2=O)cc1	81.4*	?	-0.9	-17.3	49.7
